# Test results as given in PubChem BioAssay AID751 (NMMLSC, 2007).
# Out of some 24,000 compounds screened, about 40 (0.2%) were called active.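 How the source made its calls: active means inhibition of disassembly above about 33% (limit read from the data); inconclusive means likely self-fluorescent, control bead median signal at least 40; inactive means the rest.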 This excerpt belongs to a sample that is enriched for actives.
# Test system: 26S proteasome (yeast, GFP-tagged, ATP-dependent disassembly)
# Assay: blockers of yeast 26S proteasome breakdown – biochemical, bead-based flow cytometry, GFP-tagged proteasome, primary screen (AID 751);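 further: plate controls were ATP control with full disassembly for no effect and ATP-gamma-S intact proteasomes for full effect; higher percent means more bead fluorescence retained so stronger block of disassembly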
# Details: anti-FLAG beads, stronger effect = higher value, concentration not given here
row,SMILES,inhibition of disassembly
1,CC(C)c1ccc(O)c(CN2CCN(c3ccccc3)CC2)c1,0.72% (inactive)
2,COc1ccccc1N1CCN(C(CNC(=O)Oc2ccccc2)c2cccnc2)CC1 (stereo not given),19.4% (inactive)
3,Cc1cccc(-n2c(C)nc3cc(C(=O)N4CCC5(CC4)OCCO5)ccc32)c1,1.69% (inactive)
4,CCOC(=O)C1=C(C)OC(N)=C(C(=O)OC)C12C(=O)Nc1ccc(Br)cc12 (stereo not given),-0.24% (inactive)
5,O=C(NCC(c1cccnc1)N1CCN(c2ccccc2)CC1)Oc1ccccc1 (stereo not given),44.6% (active)
